{"source": "PubChem BioAssay (NCATS)", "note": "“And” between values parts separate entries of the source, which are not always exact repeats. Equal values may be shown once. Records with an inconclusive call do not appear. The source made the active and inactive calls. Calls follow the shape of the dose curve; as a rule, active = well fitted inhibition curve with a large enough effect; inconclusive = small, poorly fitted or top-dose-only effect; inactive = no such curve, though single readings can be large or run the other way."}
{"experiment": "Primary qHTS for inhibitors of nuclear receptor binding SET domain protein 2 (NSD2) in an RCH-ACV wild type WT cells (2C) (AID 1645877); also: nearly all actives have a fitted effect of over 70% in size; also: potency is read from the fitted curve at half-maximal effect; as to activity change, negative = cell killing: % is scaled to controls: 0 for no effect and ±100 for the full control effect", "settings": "RCH-ACV NSD2 WT (2C) viability, CellTiter-Glo, 72 h; series mostly up to 44.9 µM; activity change, negative = cell killing: at the top concentration", "description": "Assay Provider: Jonathan D. Licht, MD\nUniversity of Florida College of Medicine, Gainesville, FL\nMutations in epigenetic regulators are common in relapsed pediatric acute lymphoblastic leukemia (ALL). Here, we uncovered the mechanism underlying the relapse of ALL driven by an activating mutation of the NSD2 histone methyltransferase (p.E1099K). […] Correction of this mutation restored glucocorticoid sensitivity. The transcriptional response to glucocorticoids was blocked in NSD2 mutant cells due to depressed glucocorticoid receptor (GR) levels and the failure of glucocorticoids to autoactivate GR expression. […] Pre-treatment of NSD2 p.E1099K cell lines and PDX samples with PRC2 inhibitors reversed glucocorticoid resistance in vitro and in vivo.\nHigh-throughput drug screening of isogenic RCH-ACV cell lines was performed at the National Center for Advancing Translational Science (NCATS), National Institutes of Health as previously described (1). Briefly, isogenic RCH-ACV NSD2 p.E1099K mutant (9B) and WT cells (2C) were plated at 500 cells/well in a 1536-well plate with a 72-hour incubation with compounds prior to addition of CellTiter-Glo to assess cell viability. NCATS libraries screened include: NPC, MIPE 5.0, Kinase and NPACT. To determine compound activity in the qHTS assay, the concentration-response data for each sample was plotted and modeled by a four-parameter logistic fit yielding IC50 and efficacy (maximal response) values. The area under the curve (AUC) of the dose-response curve ensures both efficacy (magnitude of cell killing) and potency (concentration that elicits cell killing) are accounted for in the analysis of activity.\n1. Tobie D Lee, Olivia W Lee, Kyle R Brimacombe, Lu Chen, Rajarshi Guha, Sabrina Lusvarghi, Bethilehem G Tebase, Carleen Klumpp-Thomas, Robert W Robey, Suresh V Ambudkar, Min Shen, Michael M Gottesman, Matthew D Hall. A High-Throughput Screen of a Library of Therapeutics Identifies Cytotoxic Substrates of P-glycoprotein. Mol Pharmacol. 2019, Nov;96(5):629-640."}
{"compound": "CN1[C@H]2CC(O)C[C@H]1[C@H]1O[C@H]12", "note": "(stereo not given in full)", "outcome": "inactive"}
{"compound": "CC[C@@H](C(N)=O)N1CCCC1=O", "activity change, negative = cell killing": "7.45% (inactive)"}
{"compound": "COCCOCCO", "activity change, negative = cell killing": "-7.93% [at 91.9 µM] (inactive)"}
{"compound": "C[C@](O)(COc1ccc(C#N)cc1)C(=O)Nc1ccc(C#N)c(C(F)(F)F)c1", "Potency": "20.9 µM (active)"}
{"compound": "COc1ccc2c(c[n+](C)c3c4cc5c(cc4ccc23)OCO5)c1OC", "activity change, negative = cell killing": "-95.4% (inactive)"}
{"compound": "Cc1[nH]nc2ccc(-c3cncc(OC[C@@H](N)Cc4c[nH]c5ccccc45)c3)cc12", "Potency": "81.7 nM (active) and 132 nM (active)"}
{"compound": "C/C=C(/C)C(=O)O[C@H]1C(C)=C2[C@H]([C@@H]1OC(=O)CCCCCCC)[C@@](C)(OC(C)=O)C[C@H](OC(=O)CCC)[C@@]1(O)[C@H]2OC(=O)[C@@]1(C)O", "Potency": "6.5 nM (active) and 16.6 nM (active)"}
{"compound": "COc1nn(CSP(=S)(OC)OC)c(=O)s1", "Potency": "13.7 µM (active)"}
{"compound": "CN[C@@H]1Cc2cccc3[nH]c(=O)n(c23)C1", "activity change, negative = cell killing": "7.38% (inactive)"}
{"compound": "c1cc2ccc3cccc4ccc(c1)c2c34", "activity change, negative = cell killing": "-4.61% [at 91.9 µM] (inactive)"}
{"compound": "CCOCCOC(C)=O", "activity change, negative = cell killing": "9.43% [at 91.9 µM] (inactive)"}
{"compound": "Nc1ccc(Sc2ccc(N)cc2)cc1", "Potency": "34.4 µM (active)"}
{"compound": "CO/C=C(/C(=O)OC)c1ccccc1Oc1cc(Oc2ccccc2C#N)ncn1", "Potency": "24.3 µM (active)"}
{"compound": "O=[N+]([O-])c1c(Cl)c(Cl)cc(Cl)c1Cl", "activity change, negative = cell killing": "0.973% [at 91.9 µM] (inactive)"}
{"compound": "O=C(Oc1ccc([N+](=O)[O-])cc1)N1CCN(Cc2cccc(Oc3ccccc3)c2)CC1", "activity change, negative = cell killing": "8.42% (inactive)"}
{"compound": "CCCCCCCCCCCCCCCC[N+](C)(C)C", "Potency": "0.596 µM (active)"}
{"compound": "O=C(O)COc1nc(Cl)c(Cl)cc1Cl", "activity change, negative = cell killing": "2.37% [at 91.9 µM] (inactive)"}
{"compound": "O=C(O)COc1ccccc1", "activity change, negative = cell killing": "3.03% (inactive)"}
{"compound": "c1ccc2c(CN3CCNCC3)cccc2c1", "activity change, negative = cell killing": "-0.565% (inactive)"}
{"compound": "O=C(N[C@@H](COc1ccc2[nH]c(=O)[nH]c2c1)c1ccccc1)c1cccn(Cc2ccc(F)c(F)c2)c1=O", "Potency": "4.17 µM (active)"}
{"compound": "CC(C)(C)NC[C@H](O)c1ccc(O)cc1Cl", "outcome": "inactive"}
{"compound": "O=C(NCC1CCOCC1)c1cnc(Nc2ccc(Cl)cc2Cl)nc1C(F)(F)F", "activity change, negative = cell killing": "1.06% (inactive)"}
{"compound": "CC1=C(C(=O)O)N2C(=O)[C@@H](N)[C@H]2SC1", "activity change, negative = cell killing": "-8.72% [at 17.3 µM] (inactive)"}
{"compound": "O=C(O)c1cc(Oc2ccc(C(F)(F)F)cc2Cl)ccc1[N+](=O)[O-]", "activity change, negative = cell killing": "-23.7% (inactive)"}
{"compound": "O=[N+]([O-])c1c2ccccc2cc2ccccc12", "activity change, negative = cell killing": "-18.6% [at 91.9 µM] (inactive)"}
{"compound": "NC1=NC(=O)N2CC12", "note": "(stereo not given)", "activity change, negative = cell killing": "-29.9% (inactive)"}
{"compound": "O=S(=O)(c1ccc(Cl)cc1)c1ccc(Cl)cc1", "activity change, negative = cell killing": "-23.1% [at 91.9 µM] (inactive)"}
{"compound": "COC(=O)[C@@H](N)CCCN=C(N)N[N+](=O)[O-]", "outcome": "inactive"}
{"compound": "O=c1[nH]c2ccccc2n1C1CCN(Cc2ccc(-c3[nH]c4cc5ncnc5cc4nc3-c3ccccc3)cc2)CC1", "Potency": "5.25 µM (active)"}
{"compound": "Cc1ccc(Cl)c(O)c1", "outcome": "inactive"}
{"compound": "CC(N[C@H]1C[C@H]1c1ccccc1)c1ccc2c(c1)OCCO2", "note": "(stereo not given in full)", "activity change, negative = cell killing": "-22.6% (inactive)"}
{"compound": "N=c1c2c(-c3ccccc3)c(-c3ccccc3)n(Cc3ccccc3)c2ncn1C1CCC(O)CC1", "note": "(stereo not given)", "Potency": "0.263 µM (active)"}
{"compound": "Nc1c(Cl)c(Cl)c(Cl)c(Cl)c1Cl", "activity change, negative = cell killing": "8.29% [at 91.9 µM] (inactive)"}
{"compound": "O=C(Nc1ccncc1)C(=O)c1cn(Cc2ccc(Cl)cc2)c2ccccc12", "Potency": "0.235 µM (active)"}
{"compound": "C=CCC1=C(C)C(OC(=O)C2C(C=C(C)C)C2(C)C)CC1=O", "note": "(stereo not given)", "Potency": "34.4 µM (active)"}
{"compound": "O=C(O)CNC(=O)c1c(O)c2ccccc2n(Cc2ccccc2)c1=O", "activity change, negative = cell killing": "-12.4% (inactive)"}
{"compound": "Oc1ccc2c3c1O[C@H]1[C@@H](O)C=C[C@H]4[C@@H](C2)NCC[C@@]341", "Potency": "39.7 µM (active)"}
{"compound": "O=C(O)CCCOc1ccc(Cl)cc1Cl", "activity change, negative = cell killing": "-12.2% [at 91.9 µM] (inactive)"}
{"compound": "CCOP(=O)(OCC)C(C)NC(=O)N(CCCl)N=O", "note": "(stereo not given)", "outcome": "inactive"}
{"compound": "Cc1cc(O)ccc1Cl", "activity change, negative = cell killing": "2.06% (inactive)"}
